Hits are enriched below; roughly 2.5% of the tested compounds scored in any of these assays.
Lassa entry inh – blocks Lassa virus binding to or entry into cells; Potency, µM (top dose mostly 37.9 µM), usual class: inhibitors; 300,000 compounds, 1.2% hits; Lassa virus pseudotype entry inhibition, cell reporter; calls by dose curve; tested in HEK293 cells; also: nearly all actives have a fitted effect of over 50% in size
Vaccinia Venus – inhibitors of vaccinia virus (Venus reporter); Vaccinia virus Venus reporter expression, fluorescence; 330,000 compounds, 0.46% hits; AID 720580; Potency, µM (titrated, usually from 36.5 µM), usual class: inhibitors; calls by dose curve; tested in A549 cells; also: nearly all actives have a fitted effect of over 30% in size
MARV entry inh – inhibitors of Marburg virus binding or cell entry. Marburg virus pseudotyped entry inhibition, cell reporter. Potency, µM (titrated, usually from 37.8 µM), actives largely listed as inhibitors. 300,000 compounds, 1.8% hits; calls by dose curve; tested in HEK293 cells
Vaccinia mCherry – vaccinia inhibition (mCherry reporter); Vaccinia virus mCherry reporter infection, fluorescence; 310,000 compounds, 0.63% hits; Potency, µM (highest dose often 36.5 µM), hits mostly inhibitors; AID 720579; calls by dose curve; tested in A549 cells; also: nearly all actives have a fitted effect of over 35% in size
Large screens that a line does not name were inactive; ! = repeats disagree.

C/C(=N/NC(=O)c1ccccn1)c1ccco1	Lassa entry inh inconclusive, MARV entry inh inconclusive
N=c1n(CCN2CCCCC2)c2ccccc2n1CC(O)c1ccc(Cl)c(Cl)c1 (stereo not given)	Lassa entry inh inconclusive, Vaccinia Venus 11.2µM, MARV entry inh 5.8µM, Vaccinia mCherry inconclusive
Nc1ccc(-c2nc3ccc(N)cc3s2)cc1	Lassa entry inh inconclusive, MARV entry inh 11.2µM
COc1ccc(OC)c(/C=N/NC(=O)CCN2CCN(C(c3ccccc3)c3ccccc3)CC2)c1	Lassa entry inh inconclusive, Vaccinia Venus inconclusive, MARV entry inh 10µM, Vaccinia mCherry inconclusive
CCOC(=O)Cc1csc(NC(=O)c2ccc3c(c2)OCO3)n1	none (no result: Vaccinia Venus, Vaccinia mCherry)
CC[C@@]1(O)C(=O)OCc2c1cc1n(c2=O)Cc2cc3ccccc3nc2-1	Lassa entry inh inconclusive, Vaccinia Venus inconclusive, MARV entry inh 0.0251µM, Vaccinia mCherry inconclusive
CN(C)CCNC(=O)c1ccc(Sc2ccc(Br)cc2)c([N+](=O)[O-])c1	Lassa entry inh inconclusive, Vaccinia Venus inconclusive, MARV entry inh inconclusive, Vaccinia mCherry 10µM
Cc1cc(NC(=O)CCl)nn1C	Lassa entry inh inconclusive, Vaccinia Venus inconclusive, MARV entry inh 7.94µM, Vaccinia mCherry inconclusive
COc1cc(OC)cc(C(=O)NC(=S)NNC(=O)[C@H]2C[C@@H]2c2ccccc2)c1	Lassa entry inh 3.2µM
N#CC1=C(N)Oc2cc(N)ccc2C1c1cccc(F)c1 (stereo not given)	MARV entry inh inconclusive, Vaccinia mCherry inconclusive
CCOc1ccc(CCN2C(=S)N([C@@H](CC(C)C)CN3CCCC3CN3C(=S)NC[C@@H]3Cc3ccc(O)cc3)C[C@@H]2Cc2ccccc2)cc1 (stereo not given in full)	Vaccinia Venus inconclusive (no result: Lassa entry inh, MARV entry inh)
CCOc1cc(N2CCOCC2)c(OCC)cc1NC(=O)c1cc(-c2ccco2)nc2ccccc12	Lassa entry inh inconclusive, MARV entry inh 16µM
O=C(Nc1ccc(S(=O)(=O)N2CCCCC2)cc1)C1CCCN(C(=O)c2ccc(Cl)cc2)C1 (stereo not given)	Lassa entry inh 0.291µM, Vaccinia Venus inconclusive, MARV entry inh inconclusive, Vaccinia mCherry inconclusive
COc1ccc(C(=O)Nc2ccc(N3CCOCC3)cc2)cc1S(=O)(=O)N1CCOCC1	none
COc1cccc(C(=O)C2CCCN(Cc3cccn3-c3ccccn3)C2)c1 (stereo not given)	Lassa entry inh inconclusive, MARV entry inh inconclusive
N#CC1=C(N)CCC1	none (no result: Lassa entry inh, MARV entry inh)
COc1ccc(-n2ccc(-c3sc(NCc4cc(OC)c5c(c4)OCO5)nc3C)n2)cc1	none (no result: Lassa entry inh, MARV entry inh)
CCC1CN(CC(=O)NCc2ccc3c(c2)OCO3)Cc2ccc(Cl)cc2O1 (stereo not given)	none (no result: Lassa entry inh, MARV entry inh)
CCN(CC)S(=O)(=O)c1ccc2oc(C(=O)NCC3COc4ccccc4O3)c(C)c2c1 (stereo not given)	Lassa entry inh 23µM, MARV entry inh inconclusive (no result: Vaccinia Venus, Vaccinia mCherry)
CCC(C)c1ccc(NC(=O)c2[nH]c(C)c(C(C)=O)c2C)cc1 (stereo not given)	MARV entry inh inconclusive
CC(C)(C)NC(=S)NNC(=O)[C@H]1C[C@@H]1c1ccccc1	Lassa entry inh 0.89µM
CCN1C(=O)[C@@H]2[C@H]3[C@H](O)[C@H](O)CC(=NO[C@H](C)c4cn([C@H](CO)Cc5ccccc5)nn4)[C@@H]3CC[C@H]2C1=O	none (no result: Vaccinia Venus, Vaccinia mCherry)
CN(C)CCN1C(=O)c2cccc3cc([N+](=O)[O-])cc(c23)C1=O	Lassa entry inh 0.447µM, Vaccinia Venus inconclusive, MARV entry inh 0.316µM, Vaccinia mCherry 1.12µM
COC(=O)c1ccc(Oc2ccc(C(C)(C)C)cc2)c([N+](=O)[O-])c1	none
CC[C@H]1CN2CCc3cc(OC)c(OC)cc3C2C[C@@H]1C[C@H]1NCCc2cc(OC)c(OC)cc21 (stereo not given in full)	Vaccinia Venus 0.891µM, Vaccinia mCherry 0.501µM (no result: Lassa entry inh, MARV entry inh)
CC(C)c1nc(SCC(=O)Nc2ccc(N3CCOCC3)cc2)c2ccccc2n1	Lassa entry inh inconclusive (no result: Vaccinia Venus, Vaccinia mCherry)
COc1ccc(C(c2nnnn2Cc2ccccc2)N2CCN(c3nc4ccccc4s3)CC2)cc1 (stereo not given)	Lassa entry inh 11µM, MARV entry inh inconclusive (no result: Vaccinia mCherry)
Cc1cc2oc(=O)cc(CN3CCN(S(=O)(=O)c4cccs4)CC3)c2cc1C	Lassa entry inh 14µM, MARV entry inh 14µM
COc1ccc2[nH]c(C(=O)N/N=C/c3ccc(OC)c(O)c3)cc2c1	Lassa entry inh 5.62µM, MARV entry inh inconclusive, Vaccinia mCherry 11.2µM
Cc1ccc2ccccc2[n+]1CCCCI	none (no result: Lassa entry inh, MARV entry inh)
COC(=O)c1cc(OC)c(OC)cc1NC(=O)c1cc(-c2ccccc2)nc2ccccc12	none (no result: Vaccinia Venus, Vaccinia mCherry)
N/C(=N\OC(=O)COc1ccccc1Cl)c1ccccn1	Lassa entry inh 7.31µM, MARV entry inh inconclusive
Cc1ccc(C(=O)O/N=C(\N)c2ccccn2)c(C)c1	Lassa entry inh 0.794µM, MARV entry inh 0.631µM
O=C(Nc1ccc(N2CCN(C(=O)c3ccco3)CC2)cc1)c1cc(Br)ccc1Cl	Lassa entry inh inconclusive, Vaccinia Venus inconclusive, MARV entry inh 10µM
Brc1ccc(/C=C2\C=Cc3ccccc32)cc1	none (no result: Lassa entry inh, MARV entry inh)
COCCN(C(=O)CCC(=O)Nc1cc(C)on1)C(C(=O)NC1CCCC1)c1ccccc1C (stereo not given)	none
O=C(C[N+]12CCCc3cccc(c31)CCC2)c1ccc2ccccc2c1	none (no result: Lassa entry inh, MARV entry inh)

Screens as filed in PubChem.
